High-throughput results from PubChem.
A selection: hits, their analogues and other compounds. The true share with any hit is near 19%.
ELG1 repair inh: blocks ELG1-dependent DNA repair in HEK293T cells. HEK293T ELG1-luciferase reporter, luminescence, 16 h; DNA damage induced by 5-fluorouridine. Potency, µM (highest dose often 46.1 µM), for the others: top-dose activity change, negative = inhibition, most hits filed as inhibitors. 330,000 compounds, 2.3% hits. AID 504467; note: potency is the fitted concentration of half-maximal effect; nearly all actives have a fitted effect of over 55% in size
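Cells (2,000 per well) received 5-fluorouridine plus test compound or DMSO and were incubated 16 hr at 37 °C, 5% CO2. Luciferase activity was read by luminescence 30 min after ONE-Glo addition; signal suppression marked inhibition of damage-induced ELG1 function.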
TDP1 cell noCPT: qHTS for Inhibitors of human tyrosyl-DNA phosphodiesterase 1 (TDP1): qHTS in cells in absence of CPT | DT40 Tdp1-/- hTDP1 cells, no CPT, ATP luminescence, 48 h | Potency, µM (top dose mostly 46.2 µM), for the others: at the highest dose activity change, negative = growth inhibition, hits mostly inhibitors | 420,000 compounds, 15% hits | AID 686978, 2013; note: potency is the fitted concentration of half-maximal effect; nearly all actives have a fitted effect of over 55% in size
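Luminescent ATP content (CellTiter-Glo) served as the growth readout. Knockout chicken DT40 cells expressing human TDP1 were exposed to compounds without camptothecin for a minimum 48 hr at 37 °C.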
TDP1 inh: TDP1 (human) enzyme inhibition; AID 485290; Potency, µM (doses to about 130 µM), without a hit: at the top dose activity change, negative = inhibition, hits mostly inhibitors; 350,000 compounds, 0.28% hits; Q9NUW8; recombinant TDP1, AlphaScreen DNA substrate cleavage; note: potency is the fitted concentration of half-maximal effect; nearly all actives have a fitted effect of over 40% in size
Target sequence (Q9NUW8 whole entry, looked up): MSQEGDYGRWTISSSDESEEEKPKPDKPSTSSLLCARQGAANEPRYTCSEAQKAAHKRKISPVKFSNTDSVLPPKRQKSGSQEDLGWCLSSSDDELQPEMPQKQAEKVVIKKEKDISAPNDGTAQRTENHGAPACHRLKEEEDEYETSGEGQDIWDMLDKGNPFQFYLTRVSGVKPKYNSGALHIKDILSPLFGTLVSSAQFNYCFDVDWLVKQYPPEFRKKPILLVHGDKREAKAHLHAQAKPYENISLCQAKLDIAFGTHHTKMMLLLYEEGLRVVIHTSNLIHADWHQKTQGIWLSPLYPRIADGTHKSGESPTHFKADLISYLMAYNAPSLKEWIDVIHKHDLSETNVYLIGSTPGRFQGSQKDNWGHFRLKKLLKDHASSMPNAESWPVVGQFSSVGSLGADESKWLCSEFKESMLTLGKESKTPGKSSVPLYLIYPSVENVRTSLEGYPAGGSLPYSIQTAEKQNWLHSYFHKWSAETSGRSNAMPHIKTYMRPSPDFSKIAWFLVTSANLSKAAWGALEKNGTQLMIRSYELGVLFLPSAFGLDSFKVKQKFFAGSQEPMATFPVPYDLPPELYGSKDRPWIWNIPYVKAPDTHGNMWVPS
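Recombinant E. coli-expressed Tdp1 (1 nM) preincubated with compound 15 min at RT, then 5'-biotin/3'-phosphotyrosine-FITC DNA substrate (15 nM) added for 5 min. AlphaScreen beads (10 ug/ml) added, 10 min RT; tyrosine-FITC cleavage read as signal loss.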
Giardia kill: kills Giardia lamblia | Giardia lamblia trophozoite viability | activity change, % at 7.66 µM, hits read low | 340,000 compounds, 0.15% hits | AID 540267; in the data active = activity change below about -80%; inconclusive = between about -30% and that limit;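 note: parasites exposed to compound for two days anaerobically before the ATP read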
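Anaerobic 48 hrs incubation at 37 deg C of 100 trophozoites/well with test compounds; ATPLite 1-Step luminescence, 15-30 min RT, reports cellular ATP as viability.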
IL-1B inflam inh: blocks inflammasome-driven IL-1 beta release. 360,000 compounds, 4.7% hits. activity change, % at 57.5 µM. THP-1 LPS/ATP IL-1B secretion, AlphaLISA, 16 h; stronger effect = lower value; in the data active = activity change below about -50%; inconclusive = mostly about -30% to -49%
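THP-1 cells pretreated 1 hr with compounds (up to 57.5 uM final), then stimulated with LPS (250 ng/mL final) plus ATP (1.25 mM final); secreted IL-1B measured by AlphaLISA after 16 hr, decreased signal indicating inhibition.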
TDP1 cell CPT: DT40-hTDP1 cell growth loss with CPT | chicken DT40 Tdp1-/-;hTDP1 cells + 20 nM CPT, ATP luminescence, 48 h | Potency, µM (series often up to 46.2 µM), for inactives: at the top dose activity change, negative = growth inhibition, most hits filed as inhibitors | 420,000 compounds, 12% hits | AID 686979; note: potency is the fitted concentration of half-maximal effect; nearly all actives have a fitted effect of over 55% in size
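Cell growth measured by CellTiter-Glo luminescence after a minimum 48 h, 37 C compound exposure with 20 nM CPT in Tdp1-knockout DT40 cells stably expressing hTDP1, seeded 400/well; qHTS titration format.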
The depositor's hits bear a star; i = inactive; ? = inconclusive; . = no result given; [ ] = another dose, or the depositor's remark. Unless noted, calls come from the whole dose curve; as a rule, active = well fitted curve in the direction sought with a large enough effect; inconclusive = small, poorly fitted or top-dose-only effect, or another doubt; inactive = no such curve, though single readings can be large; an effect the other way counts as inactive or inconclusive. % is set by controls: 0 for no effect and ±100 for the full control effect.

SMILES | ELG1 repair inh | TDP1 cell noCPT | TDP1 inh | Giardia kill | IL-1B inflam inh | TDP1 cell CPT
COc1cc(/C=C2\SC(c3ccccc3)=NC2=O)cc(Cl)c1O | 14% | ? | 5% | ? | 35 | 21µM*
CON(C)S(=O)(=O)c1cccc(C(=O)Oc2ccc(N(C)S(=O)(=O)c3ccccc3)cc2)c1 | 0% | -7% | -10% | -2 | -3 | -8%
Cc1c(C(=O)N2CCCC2)oc2c1-c1nn(CC(=O)NCc3ccccc3Br)cc1CC2 | . | 21µM* | 8% | . | . | ?
Cc1ccc(CS(=O)Cc2ccc(C(=O)NC3CCCCCC3)o2)cc1 (configuration not stated) | 10% | -9% | 4% | -14 | -26 | -29%
CCOc1ccc(Nc2ncnc3c2cnn3-c2ccc(F)cc2)cc1 | . | -25% | 10% | . | . | -19%
CCOC(=O)c1ccc(NC(=O)CN(c2ccc(C)cc2)S(=O)(=O)c2c(C)noc2C)cc1 | . | ? | 2% | . | . | ?
CC1CN(S(=O)(=O)c2cccc(C(=O)OC(C)C(=O)NC3CCCCC3C)c2)CC(C)O1 (configuration not stated) | ? | -23% | 1% | -8 | i | -4%
CCc1ccccc1NC(=O)N1CCN(c2nnc(C)c3c(C)n(-c4ccccc4)nc23)CC1 | . | 21µM* | -3% | . | . | ?
Cc1cccc(NC(=O)CN(C)S(=O)(=O)c2cccc3cccnc23)c1 | -11% | -23% | 6% | -17 | -5 | ?
Cc1ccc(O)c(C(=O)c2cc(C#N)c(=O)n(Cc3ccccc3)c2)c1 | 2% | 9.2µM* | -3% | 12 | 4 | 16µM*
CCOc1ccc(NC(=O)c2oc3ccccc3c2NC(=O)c2cc(C)cc(C)c2)cc1 | . | ? | 1% | . | . | -9%
CCCCn1c(SCC(=O)N2CCCc3ccccc32)nc2c1c(=O)n(C)c(=O)n2C | -22% | 22µM* | 4% | 5 | 22 | 18µM*
Cc1onc(-c2ccccc2)c1C(=O)NCc1ccccc1F | -2% | -22% | . | 14 | -12 | 2%
CC1CCN(Cc2c(O)ccc3c(=O)c(-c4nc5ccccc5s4)c(N)oc23)CC1 | 11% | ? | 5% | -1 | 41 | ?
COCCN1C(=O)c2ccccc2C(C(=O)NCc2ccco2)C1c1c[nH]c2ccccc12 (configuration not stated) | -12% | -12% | 0% | 12 | 17 | -14%
COc1cc(-c2ccno2)ccc1S(=O)(=O)N1CCN(c2cccc(Cl)c2)CC1 | . | ? | 0% | . | . | 23µM*
Cc1ccc(-c2nc(N/N=C/c3ccncc3)c3ccccc3n2)cc1 | ? | 18µM* | -2% | -5 | 0 | 21µM*
CCOC(=O)c1cc(S(=O)(=O)N2CCN(c3ccccc3)CC2)[nH]n1 | . | ? | -1% | . | . | ?
CC1=C(C(=O)N2CCOCC2)CC(CC(=O)NCC2CCCCC2)C(=O)N1Cc1ccc(C(C)(C)C)cc1 (configuration not stated) | . | ? | . | . | -53* | 18µM*
CCN(C(=O)CN1C(=O)S/C(=C\C=C\c2ccccc2)C1=O)C1CCS(=O)(=O)C1 (configuration not stated) | 1% | 1.5µM* | -2% | -14 | -26 | 1.8µM*
Cc1ccc(NC(=O)Cn2c(=O)n(Cc3ccc4c(c3)OCO4)c(=O)c3ccc(C(=O)NC4CCCCC4)cc32)c(C)c1 | . | ? | -2% | . | . | 2.1µM*
C=C(c1ccccc1Cl)[n+]1ccccc1 | -20% | 7.3µM* | . | 29 | 12 | 12µM*
Cc1ccc(CNC(=O)c2ccc(N3CCCC3)c(NC(=O)Nc3ccc(C)cc3)c2)cc1 | . | 23µM* | -1% | . | . | 15µM*
COc1cc(OC)cc(C(=O)NNC(=S)NCc2ccco2)c1 | -16% | -23% | -5% | 0 | 8 | -21%
O=C(NCc1cc(C(F)(F)F)cc(C(F)(F)F)c1)C1CC(c2c(Cl)cccc2Cl)=NO1 (configuration not stated) | -14% | ? | 1% | -10 | -50* | ?
SMILES | ELG1 repair inh | TDP1 cell noCPT | TDP1 inh | Giardia kill | IL-1B inflam inh | TDP1 cell CPT
CCOc1cc(Cl)c(S(=O)(=O)NCCCN2CCOCC2)cc1Cl | 3% | ? | -2% | 12 | -12 | ?
CCN1CCc2c(C#N)c(N3CCCCC3)nc(NCc3ccccc3)c2C1 | . | 16µM* | 7% | 3 | -24 | 21µM*
OCC1CCCCN1C(=S)Nc1cccc(Cl)c1 (configuration not stated) | -7% | -11% | 3% | -2 | 0 | 0%
CC1=C(C#N)c2nc(N)c(C#N)c(C)c2/C1=C\c1ccc(C)cc1 | ? | . | 10% | . | . | .
COc1ccccc1NC(=O)C(C)OC(=O)/C=C/c1ccc2ccccc2n1 (configuration not stated) | ? | ? | -2% | 18 | 7 | 29µM*
O=C(NCCCCc1ccccc1)Nc1cccc(F)c1 | -1% | 23µM* | 1%[56.1 µM] | 7 | -99* | ?
Cc1ccc(S(=O)(=O)NCCc2sc3nc(-c4ccccc4)nn3c2C)cc1C | . | -29% | 0% | . | . | -6%
COc1ccc2cc(/C=N/O)c(Cl)nc2c1 | -2% | ? | 8% | -6 | -16 | -15%
COc1cccc(NC(=O)COC(=O)C2CC2)c1 | 0% | 10% | 0% | -6 | 2 | 8%
CCOC(=O)C1(CCCc2ccccc2)CCN(C(=O)CN2C(=O)CSC2=O)CC1 | 12µM* | ? | 0% | -6 | 23 | ?
Cc1ccc2cc3c(N)nn(C(=O)c4cccc(F)c4)c3nc2c1 | . | 7.3µM* | 4% | . | . | ?
CC1CCN(C(=O)c2ccc3ccccc3c2)CC1 | ? | -6% | 3% | 11 | 7 | -12%
O=S(=O)(c1ccc(NC(=S)N/N=C/c2ccc(Oc3ccccc3)cc2)cc1)N1CCOCC1 | 12% | -12% | 8% | 25 | 6 | 7%
CC(OC(=O)/C=C/c1cccc(Cl)c1)C(=O)NC1CCCCC1C (configuration not stated) | 23% | -9% | 3% | -4 | 11 | -27%
COc1ccc(OC)c(-c2noc(CSc3nnc(-c4ccccc4)n3-c3ccccc3)n2)c1 | . | 5.2µM* | 5% | . | . | 15µM*
COc1ccc(N(CC(=O)NC2CCCCC2)C(=O)CCC(=O)Nc2nc(C)cs2)cc1OC | 12% | -14% | 10% | 5 | 8 | -19%
CCCN1CNc2c(c(=O)[nH]c(=S)n2CCc2ccc(C)cc2)C1 | . | ? | 0% | 20 | . | ?
O=C(CCS(=O)(=O)c1ccc(Br)cc1)NCc1ccc(F)cc1 | 0% | -11% | 50µM* | 37 | 0 | 4%
CCc1[nH]nc2c1C(c1cccnc1)C(C#N)=C(N)O2 (configuration not stated) | . | -12% | 2% | -7 | -27 | 1%
Cc1cccc(NC(=S)NCCc2ccccc2)c1C | 3% | ? | . | -3 | -21 | 26µM*
CCOc1ccc(CCN2C(=S)N([C@@H](Cc3ccccc3)CN3CCC[C@@H]3CN3C(=S)NC[C@@H]3CC(C)C)C[C@@H]2Cc2ccccc2)cc1 | . | 15µM* | . | . | -17 | ?
